# Measured values: PubChem BioAssay AID1463 (National Center for Advancing Translational Sciences (NCATS), 2008)
# The whole screen tested about 280,000 compounds, of which about 2,600 (0.93%) were called active. About 8% were inconclusive and are not listed. The sample as a whole holds a higher share of actives than the screen did. Unmarked numbers belong to inactive results. Calls follow the shape of the dose curve; as a rule, active = well fitted curve in the direction sought with a large enough effect; inconclusive = small, poorly fitted or top-dose-only effect; inactive = flat fitted curve, though single readings scatter.
# Experiment: Counterscreen qHTS for Inhibitors of Tau Fibril Formation, Fluorescence Polarization; also: nearly all actives have a fitted effect of over 55% in size
# Conditions: tau K18 P301L (four-repeat tau fragment) Alexa594 fluorescence, heparin fibrillization; series mostly up to 57.7 µM; activity change, negative = decrease: at the top concentration
# Method in brief: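 Human K18 P301L tau (15 uM unlabeled plus 0.24 uM Alexa 594-labeled, final) in 100 mM sodium acetate pH 7 was mixed with compound and 20 uM heparin and incubated 6 hr at 37 C.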
# % is scaled to controls: 0 for no effect and ±100 for the full control effect; potency is read from the fitted curve at half-maximal effect; tags tell the direction and shape of the fitted curve or compound fluorescence and quenching.
Structure (SMILES),"activity change, negative = decrease [%]",Potency
COc1ccc(OC)c(-c2nc(C(N)=O)c3c(n2)n(-c2ccc4c(c2)OCO4)c(=O)n3C)c1,-6.91,–
Cn1c(=O)c2c(nc(NCCc3ccccc3)n2Cc2ccccc2Br)n(C)c1=O,0.274,–
O=C(Nc1nncs1)c1ccccc1NS(=O)(=O)c1cccs1,-4.18,–
COc1ccc(CCNC(=O)c2ccc3c(c2)sc2nc(-c4ccc(C)cc4)cn23)cc1OC,12.4,–
CCOc1cccc(CNC(=O)c2ccc(N3CCCC3)c(NC(=O)Nc3ccccc3CC)c2)c1,6.88,–
CC(C)(C)OC(=O)N1CCC(c2c(C(=O)N3CCc4ccccc4C3)cnn2-c2ccc(F)cc2)CC1,-6.75,–
COc1ccc(-c2csc(NC(=O)CCCc3cccs3)n2)cc1,-2.65,–
CCN(CC)c1ccc2c(Nc3ccccc3)c(C=O)c(=O)oc2c1,-7.21,–
COc1ccc(CNC(=O)c2cc3cccc(OC)c3oc2=O)cc1,-14.3,–
O=C1c2ccccc2C(=O)N1CCCc1nc(-c2ccccc2)no1,-12.6,–
COc1ccc(S(=O)(=O)c2c(Nc3ccc(C)cc3)sc(C(=O)c3ccc(C)cc3)c2N)cc1,-14.6,–
COc1cc(OC)c2c(-c3cccc(-c4cccc(N)c4)c3)cc(=O)oc2c1,–,11.2 µM [quencher] (active)
O=C(NNc1c2ccccc2nc2ccccc12)c1cc2ccccc2cc1O,–,4.47 µM [quencher] (active)
COc1ccc(CCNC(=O)C(=O)NCC(c2ccco2)S(=O)(=O)c2cccs2)cc1OC (stereo not given),-16.5,–
O=C1CN(C(=O)Nc2ccccc2C(F)(F)F)C(c2ccccc2)c2c(sc3c2CCCC3)N1 (stereo not given),-4.27,–
CCCN1CCN(CCCNC(=O)c2ccc3nc(Cc4ccccc4)oc3c2)CC1,-2.06,–
Cc1cccc(NC(=S)NCCN(C2CCCCC2)C2CCCC2)c1,-10.1,–
Cc1cccc(NC(=O)c2ccc(F)c(S(=O)(=O)N(C)C3CCCCC3)c2)c1,-29.8,–
CCOc1ccccc1N(CC)C(=O)c1cc2ccc3cccnc3c2[nH]1,-12.8,–
CNC(=O)c1ccc(NC(=O)c2cccc(C(F)(F)F)c2)cc1,6.68,–
O=C(N/N=C/c1c(Cl)[nH]c2ccccc12)c1sc2ccccc2c1Cl,–,10 µM [quencher] (active)
COC(=O)CCc1sc(Nc2ccc(Br)cc2)nc1-c1ccc(OC)cc1,–,8.91 µM [quencher] (active)
COc1ccc(-c2cn3nc(N4CCC(C(=O)Nc5cccc(C)c5C)CC4)sc3n2)cc1,-15.3,–
O=C(O)CCC(=O)NCc1ccc2[nH]c3c(c2c1)CCCC3,-1.4,–
COc1ccc(CCNC(=O)c2c3c(nc4ccccc24)C(=O)N(C2CCCCC2)C3)cc1OC,2.98,–

Structure (SMILES),"activity change, negative = decrease [%]",Potency
COc1ccc(OC)c(CNC(=O)CN2C(=O)CCn3nc(-c4cn(C)c5ccccc45)cc32)c1,-14.3,–
CCOc1cc(-c2cc(-c3ccc(OC)cc3)nc(N)c2C#N)ccc1O,-26,–
COc1ccccc1CSc1ncc(-c2ccc([N+](=O)[O-])cc2)[nH]1,–,28.2 µM [quencher] (active)
CCCN1CN=C(NS(=O)(=O)c2ccc(NC(C)=O)cc2)NC1,-7.06,–
COc1ccc(-c2csc(NC(=O)COC(=O)c3ccc(Br)o3)n2)cc1,-17.9,–
COc1ccccc1-c1n[nH]c2c1[C@H](C)CC[C@H]2C(C)C,-3.61,–
Cc1ccc(C)c(N2CCN(c3ccc4cc(S(=O)(=O)N5CCC(C)CC5)ccc4n3)CC2)c1,-0.575,–
Cc1cc(C)cc(NC(=O)CSc2nc3nccnc3c(=O)n2CCc2c[nH]c3ccccc23)c1,1.4,–
CCc1cc2c(cc3c(=O)n(CC(=O)N4CCN(c5cc(Cl)ccc5C)CC4)ncn32)s1,0.522,–
O=C(CSc1nc(-c2cccc(F)c2)[nH]c1-c1ccccc1)Nc1ccc2c(c1)OCO2,–,8.91 µM [quencher] (active)
Cc1ccc(C2CCN(C(=O)c3cnn(-c4ccccc4Cl)c3C3CCN(C(=O)OC(C)(C)C)CC3)C2)cc1 (stereo not given),-10.5,–
Cc1ccc(C2c3[nH]c4ccccc4c3CCN2C(=O)c2cccc(C)c2)cc1 (stereo not given),-15.6,–
O=C(Nc1c2c(nc3ccccc13)CCCC2)c1ccccc1Br,-1.32,–
Cc1csc(NC(=O)Nc2ccccc2[N+](=O)[O-])n1,-19.4,–
O=C(Nc1ccc2nccnc2c1)c1ccco1,1.38,–
CCOc1cc(C2C(C(=O)Nc3ccc(OC)cc3)=C(C)Nc3nc(SC)nn32)ccc1O (stereo not given),-21.9,–
O=C(CC(c1cccs1)N1Cc2ccccc2C1=O)Nc1ccc(F)c(F)c1 (stereo not given),-5.76,–
Oc1ccc(N=Cc2sc3ccccc3c2Cl)cc1,–,10 µM [quencher] (active)
O=c1[nH]c(N2CCN(Cc3ccc4c(c3)OCO4)CC2)nc2c1CCCC2,5.42,–
COc1ccc(S(=O)(=O)c2cn(C)c3cc(N4CCCCC4)c(F)cc3c2=O)cc1,-3.74,–
O=C1CCN(C(=S)NCCc2ccccc2)CC1,2.95,–
O=C(CSCc1cnn(-c2ccccc2)c1-n1cccc1)NCc1ccc(Cl)cc1,14.4,–
Cc1cc2c(cc3c(SCc4cccc(Cl)c4)nnc(C)n32)o1,-16.2,–
Fc1ccc(-c2nn(-c3ccccc3Cl)c3c2cnc2ccccc23)cc1,-24.1,–
CSc1nc(Nc2ccc(F)cc2)cc(-c2ccccc2)n1,–,7.08 µM [quencher] (active)
